The term inhibition denotes the change of the read-out against control, counted positive when it falls.

Hit rate of the full screen: of about 5,100 compounds, fewer than 10 were called active. The list is a sample of the results. A number with no mark means an inactive call.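 Rule for the calls: active = inhibition above the mean inhibition over all tested compounds plus 3 SD (cut at about 75% in these data); inactive = the rest.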

For the test, the target named is Collagenase 3 (Homo sapiens) (UniProt P45452). The test is described as follows: MMP13 inhibitors among fluorescent compounds, confirmation, biochemical, possible fluorescent artifacts, delta fluorescence (AID 734).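 Note: 0% = DMSO only wells and 100% = 8 µM reference MMP13 inhibitor.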 As to conditions: MMP13 fTHP FRET cleavage, delta fluorescence 4 h; hits give high values;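 each compound tested at 4 µM nominal in triplicate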.
`CN(C)c1ccc(-c2nn3c(C4CCCCC4)nnc3s2)cc1`: the inhibition is 4.05%. The value for `Cc1nn(-c2ccccc2)c2sc(-c3n[nH]c(=S)o3)cc12` was 75.6% (active); that for `COc1ccc(-c2ccc(-c3noc(-c4ccccc4C)n3)c(OC)n2)cc1` was 79.6% (active); that for `CCOc1ccc(CC(=O)N2CCN(c3ccc(N4CCOCC4)nn3)CC2)cc1OCC` was 11.4%. Under `CCOC(=O)c1cccnc1SCc1cc(=O)n2ccccc2n1` stands 3.91%; under `COc1cccc(-c2nnc(Nc3nc4c(F)cccc4s3)o2)c1`, 104% (active); under `CCn1c(=O)c2cc(C(=O)N3CCOCC3)sc2c2ccccc21`, -2.27%. On to `O=C(Cc1ccccc1)Nc1ccc2oc(-c3cccnc3)nc2c1`, for which the inhibition is -8.29%. Under `Cc1oc2c(CN3CCCC3)c(O)ccc2c(=O)c1-c1ccc(Br)cc1` stands 11.1%; under `CCOC(=O)N1CCC(N2C(=O)c3ccccc3C2Nc2cc(C(=O)OC)cc(C(=O)OC)c2)CC1` (stereo unspecified), 3.52%; under `COc1ccc(-c2noc(CCC(=O)NCc3cccnc3)n2)cc1`, -0.6%. Under `CC(=O)c1ccc(N2CCN(C(=O)c3cc(-c4ccc5c(c4)OCO5)nc4ccccc34)CC2)cc1` stands 4.89%; under `Cc1ccc(S(=O)(=O)Nc2ccccc2C(N)=O)cc1`, 7.43%. Under `Cc1ccc(NC(=O)CC2Nc3ccccc3NC2=O)cc1Cl` (stereo unspecified) stands 5.69%; under `O=C1CCCN1CCCNc1ncnc2c1cnn2-c1ccc(Cl)cc1`, 3.23%; under `O=C(NCc1cccnc1)c1nnc(Cc2ccc(F)cc2)o1`, 2.89%. For the compound `COc1ccc(CN2CCCC2C(=O)Nc2ccc(OC)c(OC)c2)cc1OC` (stereo unspecified), the inhibition was 1.58%. The value for `Cc1ccc(-n2c(Cc3cccn3C)nnc2SCC(=O)Nc2ccc3c(c2)OCO3)cc1` was 3.78%; that for `N#Cc1nc(-c2cccs2)oc1N1CCN(c2ccccc2)CC1` was 8.02%; that for `N#Cc1nc(-c2ccccc2F)oc1NCc1ccccc1` was -7.81%. Under `COCCCNC(=O)c1ccc2nc3ccccc3c(=O)n2c1` stands -3.91%; under `COc1ccccc1-c1nnc(Nc2nc3c(OC)cccc3s2)o1`, 2.8%. Under `CCOC(=O)c1[nH]c2ccc(OCC)cc2c1NC(=O)CN1CCN(c2ccccn2)CC1` stands -14.1%; under `CCOC(=O)N1CCC(N2C(=O)c3ccccc3C2Nc2ccc3c(C)cc(=O)oc3c2)CC1` (stereo unspecified), -77%. `CC(Oc1ccc2oc(-c3ccccc3)c(C(=O)O)c2c1)C(=O)O` (stereo unspecified): the inhibition was -5.25%.

In the case of `CCOC(=O)N1CCC(NC(=O)c2cc3c(-c4cccc(OC)c4)nn(C)c3s2)CC1`, the inhibition was 1.92%. Turning to `COc1ccc(-c2cc(C(F)(F)F)nc(SCC(=O)NCc3ccco3)n2)cc1OC`, the inhibition is 8.84%. As for `COc1ccc2oc(-c3ccccc3)c(C(=O)N3CCOCC3)c2c1`, the inhibition was 3.94%. The value for `CCOC(=O)CSc1nc2cc3c(cc2cc1C#N)OCO3` was 5.66%. As for `CCOC(=O)c1[nH]c2ccc(OCC)cc2c1NC(=O)CN1CCN(c2ccccc2)CC1`, the inhibition is 1.46%.

On to `COC(=O)c1c(-n2cnnn2)sc(C)c1C`, for which the inhibition is 2.3%. The value for `Cc1cccc(-n2c(SCCC(=O)O)nnc2-c2cccs2)c1C` was 6.84%. As for `CCCC(=O)N1CCN(c2nc(CC(C)C)c3c(c2C#N)CCC3)CC1`, the inhibition was 0.13%. The value for `COc1ccccc1Nc1nc(-c2cccs2)cs1` was 4.53%. For the compound `CCCCN(CC)CCNC(=O)c1cc2c(=O)n(C)c3ccccc3c2n1C`, the inhibition was 9.76%. For `COc1ccc2[nH]c(=O)c(CN(CCCN(C)C)C(=O)Nc3ccccc3)cc2c1`, the inhibition is 0.48%. As for `O=c1[nH]c(=O)n(Cc2ccccc2)c2nc(-c3ccco3)cc(C(F)(F)F)c12`, the inhibition is -103%. The value for `CCS(=O)(=O)Nc1cc(-c2nc3cccnc3s2)ccc1C` was -0.51%.

For `COc1cc2c(cc1OC)-c1cc(N3CCCCCC3)nc(=O)n1CC2`, the inhibition was 6.6%. Consider `Cc1cc(N2CCOCC2)nc2ccc(NC(=O)CCC(=O)N3CCCC(C)C3)cc12` (stereo unspecified), for which the inhibition is 2.6%. As to `CCCC(c1nnnn1C1CCCC1)N1CCN(C(=O)c2ccco2)CC1` (stereo unspecified), the inhibition was 6.95%.

Turning to `CC(C)(C)c1cc(=O)n2c(C#N)c(C#N)nc2[nH]1`, the inhibition was 4.14%.

For `CC(=O)Nc1ccc(Nc2ncnc3c2cnn3-c2cccc(C)c2)cc1`, the inhibition is 8.03%.

In the case of `CC(=O)Nc1nonc1-c1nc2ccccc2n1Cc1nnc(C)o1`, the inhibition was 4.74%. On to `COc1ccc(C(=O)NCc2nnc(SC)n2C2CCCCC2)cc1`, for which the inhibition is -1.48%. Turning to `CC(O)Cn1ccccc1=N` (stereo unspecified), the inhibition is 4.32%. Under `COc1ccc(-c2nnc(Nc3nc4c(OC)cccc4s3)o2)cc1` stands 7.97%; under `CCN(CC)CCCN(Cc1cc2cc3c(cc2[nH]c1=O)OCO3)C(=O)Nc1ccccc1OC`, 9.73%; under `Cc1cc(=O)oc2cc(OC(C)C(=O)Nc3nccs3)ccc12` (stereo unspecified), 3.57%. Under `Cc1nn(-c2ccccc2)c2sc(C(=O)OC3CCOC3=O)cc12` (stereo unspecified) stands -15.6%. The value for `Oc1ccc(N=Cc2ccc(-c3cccs3)s2)cc1` was 90.8% (active); that for `O=C(CSc1ccc2nnc(-c3cccc(F)c3)n2n1)NCC1CCCO1` (stereo unspecified) was 0.9%. `COc1ccc(-c2ccc(-c3noc(-c4ccccc4OC)n3)c(OC)n2)cc1`: the inhibition is 13.8%. On to `c1ccc2sc(Cc3nnc4n3CCCCC4)nc2c1`, for which the inhibition is 4.74%. In the case of `CCN1CCc2c(sc3c2c(NCc2ccco2)nc2nnnn23)C1`, the inhibition is 10.9%. In the case of `CCOC(=O)CN=C1CC(C)(C)CC2=C1Sc1ncnc(N(C)C)c1N2`, the inhibition is 8.62%. With `COc1cc2c(cc1OC)CN(C(=O)NS(=O)(=O)c1ccc(C)cc1)CC2`, the inhibition is 6.18%. The value for `O=C(O)c1ccc(CSc2nnc(-c3ccncc3)n2CC2CCCO2)cc1` (stereo unspecified) was 5.15%; that for `NC(=O)C1CCCN(S(=O)(=O)c2ccc(Br)cc2)C1` (stereo unspecified) was 4.17%; that for `CC1=C(C(=O)N2CCOCC2)C(c2ccccc2F)C2=C(CC(C)(C)CC2=O)N1` (stereo unspecified) was -1.62%. Regarding `COc1cc(OC)cc(C(=O)NCC(=O)N2CCC(C)CC2)c1`, the inhibition is 7.88%. As to `Nc1c(C(=O)NCCN2CCOCC2)c2nc3ccccc3nc2n1-c1ccc2c(c1)OCO2`, the inhibition was 4.11%. In the case of `CCOC(=O)c1cnc2cc(Cl)c(OC)cc2c1NCC1CCCO1` (stereo unspecified), the inhibition is 3.77%.

In the case of `COC(=O)C1=CNC=C(C(=O)OC)C1c1cccc(OC)c1`, the inhibition was 27.7%.

In the case of `CN(C)c1ccc(C(=O)N2CC(=O)N(CCc3ccccc3)C(=O)C2)cc1`, the inhibition was 0.16%. Regarding `Cc1cc(C)n(-c2nc(-c3cccc(Cl)c3)cs2)n1`, the inhibition was 8.4%.

Regarding `Cc1ccc(-n2c(-c3ccncc3)nnc2-c2ccco2)cc1`, the inhibition was 2.09%. Regarding `CCOCCCn1c(C)nc2c(c1=O)c1nc3ccccc3nc1n2CCC1=CCCCC1`, the inhibition is -2.22%.

For `O=C1NC(c2ccco2)Nc2ccccc21` (stereo unspecified), the inhibition was -3.14%. Turning to `Cc1ccc2nc(N3CCN(Cc4nnnn4Cc4ccccc4)CC3)c(C#N)cc2c1`, the inhibition is 1.5%.

`COC(=O)c1ccc(Sc2ccc(C)cc2)c(N)c1`: the inhibition is -1.3%.

As to `CC(C)(/C=N/O)/[N+]([O-])=C/c1ccccc1C(F)(F)F`, the inhibition is 8.54%. For `O=c1c2[nH]c3ccccc3c2ncn1Cc1cccnc1`, the inhibition was 5.84%.

Regarding `COc1ccc(-c2nnc(Nc3nc4c(OC)cccc4s3)o2)c(OC)c1`, the inhibition was 34.9%. Under `COc1ccc(C(=O)/C=C/Nc2cccc(C)n2)cc1OC` stands 5.27%.

On to `COc1ccc(-c2cc(C(F)(F)F)nc(SCC(=O)Nc3cc(C)on3)n2)cc1OC`, for which the inhibition was 11.1%. Take `COC(=O)c1[nH]c2ccc(Cl)cc2c1NC(=O)CCN1CCN(C2CCCCC2)CC1`: the inhibition is 6.19%.

On to `CCCOc1ccccc1-c1nc2c([nH]1)c(=O)[nH]c(=O)n2C`, for which the inhibition was -0.35%.

As for `O=C(Nc1nc(-c2cc3ccccc3oc2=O)cs1)c1ccco1`, the inhibition was 3.89%. Under `CN1CCN(CCCNC(=O)Nc2cccc3ccccc23)CC1` stands 4.59%; under `O=C(CCCOc1ccccc1)Nc1nccs1`, 3.79%. Under `Cn1c(=O)c2c(nc(SCCN3CCOCC3)n2Cc2ccccc2Cl)n(C)c1=O` stands 4.43%; under `Cc1ccc2nc(-c3ccc(SCC(=O)O)nc3)[nH]c2c1`, -13.3%. Under `COc1cccc(Cn2c(=S)[nH]c3ccc(N4CCOCC4)cc3c2=O)c1` stands 3.27%. Regarding `COc1cc2c(=O)n(CC3CCCO3)c(=O)n(CC(=O)Nc3ccc(F)cc3F)c2cc1OC` (stereo unspecified), the inhibition was 2.92%.

`O=C(Oc1cccnc1)c1ccco1`: the inhibition was 3.63%. With `CC(C)CCSc1nc2c(c(=O)[nH]c(=O)n2C)n1CCc1ccccc1`, the inhibition was 5.17%. The value for `COc1ccccc1C(=O)Nc1ccc(S(=O)(=O)N2CCOCC2)cc1` was -0.87%; that for `CC1=CC2=NC(=O)CC(C)(C(=O)N(CC(=O)NC(C)(C)C)C3CCCC3)N2C=C1` (stereo unspecified) was 2.69%; that for `O=C(c1cccs1)c1ccc(-c2cccs2)s1` was 3.04%. The value for `COc1cccc(NC(=O)CSc2nnc(Cc3cccn3C)n2-c2ccc(F)cc2)c1` was 1.13%. Under `CCOC(=O)COc1ccc(-c2nnc(-c3ccccc3)o2)cc1` stands -0.26%. Regarding `COc1ccc(-c2nc3nc(C)cc(C)n3n2)cc1`, the inhibition is 1.15%. The value for `CCCN(Cc1cc2cc(OC)ccc2[nH]c1=O)C(=O)c1ccncc1` was 4.53%; that for `O=S(=O)(NC1c2cccc3cccc(c23)C1N1CCNCC1)c1ccccc1` (stereo unspecified) was 8.95%. The value for `CCOC(=O)CSc1nc(-c2ccncc2)ccc1C#N` was 6%.

The values are drawn from PubChem BioAssay AID734 (The Scripps Research Institute Molecular Screening Center, 2007).
